# According to PubChem BioAssay AID2501 (Southern Research Specialized Biocontainment Screening …, 2010):
# Out of some 2,200 compounds screened, about 1,200 (55%) were called active. No cut-off is given here; in the data, nearly all actives have IC50 up to about 92 µM. So high a share suggests a set chosen from earlier hits. The list shows a part of the results.
# Test: counter assay for TAg ATPase ADP read-out – biochemical, ADP-Hunter, fluorescence, counter-screen (AID 2501);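 note: purified T antigen ATPase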;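 for inhibition: 0% = enzyme with vehicle and 100% = reference inhibitor wells; higher means more inhibition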
# Conditions: series mostly up to 100 µM; inhibition: at the top concentration
SMILES,inhibition,IC50
CN(C)c1ccc(Nc2nc(N)c([N+](=O)[O-])c(N3CCOCC3)n2)cc1,,4.28 µM (active)
COc1cc(/C(C)=N/NC(=O)Cc2c(C)[nH][nH]c2=O)ccc1O,,3.72 µM (active)
CC1CCCN(Cc2nc(Cc3ccccc3Cl)no2)C1 (stereo not given),-5.63% (inactive),
O=S(=O)(c1ccc(NC(=S)N/N=C/c2ccc(O)c(O)c2)cc1)N1CCOCC1,,5.94 µM (active)
COc1cc(/C=C(\C#N)C(=O)N2CCCCC2)ccc1O,,5.73 µM (active)
COc1cc(/C(C)=N/NC(=O)CSc2nnc(C)s2)ccc1O,,8.44 µM (active)
CCOC(=O)/C=C/C(=O)OCC(=O)NCc1ccccc1,-8.77% (inactive),
N#Cc1c(N2CCCCC2)nc(N)c2c(N)nc(SCC(=O)O)cc12,-21.9% (inactive),
COC(=O)CC1SC(=O)NC1=Nc1ccc(O)cc1 (stereo not given),,4.34 µM (active)
CN(C)c1ccc(NS(=O)(=O)c2cccc(Cl)c2)cc1,,13 µM (active)
N#Cc1c(-c2ccco2)c2c([nH]c1=S)CCCC2,,95.5 µM (active)
FC(F)(F)C1CCCN(c2nsc3ccccc23)C1 (stereo not given),23.6% (inactive),
CN1CCN(c2nc(Nc3ccc(O)cc3)nc3ccccc23)CC1,,6.32 µM (active)
S=c1[nH]nc(COc2ccccc2)n1/N=C/C=C/c1ccco1,21.1% (inactive),
CCN(CC)c1ccc(NC(=O)CSc2nc3nc(C)cc(C)c3c(=O)[nH]2)cc1,,6.75 µM (active)
CCCn1c(SC(C)C(=O)O)nc2ccccc21 (stereo not given),9.81% (inactive),
O=C(COc1ccc([N+](=O)[O-])cc1)NNC(=O)Nc1ccc([N+](=O)[O-])cc1,-28.5% (inactive),
Cc1ccc(-c2ccc(/C=C3\C(=O)ON=C3c3ccccc3)o2)c([N+](=O)[O-])c1,29.1% (inactive),
CCN(CC)c1ccc(NC(=O)c2cccc(F)c2)c(C)c1,,9.01 µM (active)
O=C(O)C(Cc1ccccc1)N1C(=O)/C(=C/C=C/c2ccco2)SC1=S (stereo not given),-0.25% (inactive),
CCN(c1ccccc1)S(=O)(=O)c1ccc(Cl)c(NC(=O)COC(=O)c2cc(O)c3ccccc3c2O)c1,-35.6% (inactive),
N#Cc1ccsc1NC(=O)CN1CCN(c2ccc(O)cc2)CC1,,6.3 µM (active)
COc1cc(/C=C2\NC(=S)N(C)C2=O)ccc1O,,3.23 µM (active)
O=c1c2c([N+](=O)[O-])cc([N+](=O)[O-])cc2sn1Cc1ccccc1,,77.3 µM (active)
COc1cccc(C(c2nnnn2Cc2ccco2)N2CCN(Cc3ccccc3)CC2)c1OC (stereo not given),-23.6% (inactive),

SMILES,inhibition,IC50
CCOC(=O)c1c(C)c(C(=O)Nc2ccc(N(C)C)cc2)c(C)n1CC,,10.6 µM (active)
COc1ccc(C(=O)N2CCN(C(=O)C3COc4ccccc4O3)CC2)cc1 (stereo not given),-0.44% (inactive),
O=C1CCCC2=C1C(c1ccc(Br)cc1)c1c([nH]c(=S)[nH]c1=O)N2 (stereo not given),,92 µM (active)
CN(C)c1ccc(NS(=O)(=O)c2cc3c4c(c2)CC(=O)N4CCC3)cc1,,1.83 µM (active)
O=C(Nn1cnnc1)C1Cc2ccccc2CN1S(=O)(=O)c1ccc(F)cc1 (stereo not given),-21.5% (inactive),
N#C/C(=C\c1ccccc1OCc1ccc(C(=O)O)cc1)C(=O)Nc1ccc(O)cc1,,5.71 µM (active)
Oc1ccc(C=Nc2ccc(N3CCOCC3)cc2)c(O)c1,,2.33 µM (active)
COc1cc(/C=N/NC(=O)CCn2nnc3ccccc32)ccc1O,,3.56 µM (active)
CN1CCN(CC(=O)Nc2c(C#N)cnn2-c2ccccc2)CC1,-5.67% (inactive),
CCOc1ccc(/C=N/n2nnnc2N)cc1O,,3.62 µM (active)
COc1ccc(OC)c(-c2c3cc(O)c(=O)cc-3oc3cc(O)c(O)cc23)c1,-162% (inactive),
O=c1[nH]c2ccccc2n2c(-c3ccccc3)nnc12,-46.4% (inactive),
CCCC(=O)N=c1sc2c(OC)ccc(OC)c2n1C,4.9% (inactive),
Cc1cccc(-c2nn(-c3ccccc3)cc2C(=O)Nc2cccc(S(=O)(=O)NC3=NCCC3)c2)c1,10.6% (inactive),
COc1cccc(C2C([N+](=O)[O-])=C(N)Oc3cc(C)oc(=O)c32)c1 (stereo not given),-29.3% (inactive),
NS(=O)(=O)c1ccc(N/N=C/c2ccc[nH]2)c([N+](=O)[O-])c1,,14.6 µM (active)
O=C(CN1CCN(c2ccc(O)cc2)CC1)Nc1cc(S(=O)(=O)N2CCOCC2)ccc1Cl,,6.43 µM (active)
COc1cc(/C=N/NC(=O)c2cccc(S(=O)(=O)N3CCCC3)c2)ccc1O,,4.27 µM (active)
COc1ccc(C2CC(=O)N3CN(c4ccccc4F)CSC3=C2C#N)cc1OC (stereo not given),27.1% (inactive),
COc1cc(CNc2ccc(N3CCCCC3)cc2)ccc1OCC(=O)NC(C)(C)C,,4.51 µM (active)
COc1cc(/C=N/Nc2nc3ccccc3[nH]2)cc(OC)c1O,,6.33 µM (active)
Cc1ccc(NC(=O)CNC(=O)c2cccs2)nc1,-35.3% (inactive),
Oc1ccc(-c2cn3ccccc3n2)cc1,,3.69 µM (active)
C(=Nc1ccc(N2CCOCC2)cc1)c1c[nH]c2ccccc12,,7.55 µM (active)
COc1cc(/C=N/N2C(=O)CSC2=S)cc(Br)c1O,,13.3 µM (active)

SMILES,inhibition,IC50
O=C1CSC(=Nc2ccc(O)cc2)N1c1ccc(O)cc1,,3.6 µM (active)
O=C(O)c1cc(-c2ccco2)nc2cc3ccccc3cc12,8.1% (inactive),
COc1cccc(NC(=O)CC2(CC(=O)O)CCCC2)c1,-18.3% (inactive),
Cc1cc(NC(=O)CN2CCN(c3ccc(O)cc3)CC2)no1,,4.08 µM (active)
COc1cc(/C=N/NC(=O)C2=NNC(=O)C2C)ccc1O (stereo not given),,6.5 µM (active)
Cc1cc(C)c(S(=O)(=O)c2ccccc2Cl)c(Cl)n1,3.15% (inactive),
CN(C)c1ccc(NC(=O)COC(=O)CCC(=O)c2ccc(F)cc2)cc1,,4.64 µM (active)
Oc1ccc(/C=N/NC(=S)NCC2CCCO2)cc1 (stereo not given),,2.58 µM (active)
C=CCn1c(-c2ccc3ncccc3c2)n[nH]c1=S,22.6% (inactive),
Oc1ccc(/C=N/N=C/c2ccc(O)c(O)c2)cc1O,,2.99 µM (active)
O=S(=O)(Nc1c(S(=O)(=O)c2ccccc2)c2nc3ccccc3nc2n1C1CCCCC1)c1ccccc1,-19.5% (inactive),
Nc1cc(S(=O)(=O)c2ccc(O)c(N)c2)ccc1O,,3.9 µM (active)
CC1C/C(=C/c2ccco2)C(=O)/C(=C/c2ccco2)C1 (stereo not given),28.2% (inactive),
O=C1C2C3C=CC(CC3)C2C(=O)N1/N=C/c1ccc(O)c(O)c1 (stereo not given),,5.65 µM (active)
O=C(c1ccc(Cl)cc1)C1CCCN(C(=O)c2csnn2)C1 (stereo not given),7.02% (inactive),
COc1cc([N+](=O)[O-])ccc1NC(=O)Oc1ccc(NC(C)=O)cc1,,4.33 µM (active)
O=C(c1ccco1)N1CCCC(Nc2ccc3c(c2)OCCO3)C1 (stereo not given),,13.5 µM (active)
N#Cc1c(-c2ccccc2)nc(SCC(=O)N2c3ccccc3Sc3ccccc32)[nH]c1=O,-1.42% (inactive),
NC(=O)C(Cc1ccccc1)N1C(=O)c2ccccc2C1=O (stereo not given),0.03% (inactive),
CCOc1ccc2ccccc2c1C(=O)N[C@@H]1C(=O)N2[C@@H]1SC(C)(C)[C@@H]2C(=O)O,25.5% (inactive),
O=C(CCCCl)NC1=NN(c2ccccc2)C(=O)C1,,12.6 µM (active)
CN1\C(=C/C=C/C=C/C=[N+](C)C)C(C)(C)c2ccccc21,,12.3 µM (active)
C=CCn1c(SCC(=O)c2ccc(O)c(O)c2)nnc1-c1ccccc1OC,,10.2 µM (active)
CCCCn1nnnc1SCC(=O)Nc1ccc(N(C)C)cc1,,3.37 µM (active)
Cn1c2ccccc2c2nnc(SCC(=O)Nc3cccc(C(=O)O)c3)nc21,-13.3% (inactive),

SMILES,inhibition,IC50
COc1ccc(CNS(=O)(=O)c2ccc(F)c(C(=O)Nc3ccc(OC)cc3)c2)cc1,4.99% (inactive),
O=C(c1ccc(-c2ccccc2Cl)s1)N1CCOCC1,1.32% (inactive),
Cc1ccccc1NC(=O)CSc1nnc(-c2ccco2)c(-c2ccco2)n1,9.02% (inactive),
Cc1nnc(SCc2ccccc2)n1CC1CCCO1 (stereo not given),,70.8 µM (active)
CN(C)c1ccc(C(=O)c2ccc(N(C)C)c(N)c2)cc1N,,4.76 µM (active)
Cc1nc(SCC(=O)N2CCOCC2)c2ccsc2n1,-16.8% (inactive),
CNc1nc(C)nc(-n2nc(C)cc2C)n1,15.3% (inactive),
COc1ccccc1/C=C/C=N/NC(=O)c1cc(-c2ccco2)[nH]n1,-4.87% (inactive),
Oc1cc(O)c2c(c1)OC(c1ccc(O)c(O)c1)C(O)C2 (stereo not given),,3.95 µM (active)
OCc1ccccc1SSc1ccccc1CO,11.8% (inactive),
COc1ccc(-n2c(=S)[nH]c3cc(C(=O)NCc4ccco4)ccc3c2=O)c(OC)c1,19.3% (inactive),
COc1ccc(CCNC(=O)c2cc(-c3ccc4c(c3)OCO4)on2)cc1OC,-21.9% (inactive),
COCCN(C(=O)COC(=O)c1cc2c(s1)CCC2)c1c(N)n(Cc2ccccc2)c(=O)[nH]c1=O,4.61% (inactive),
ClC(Cl)(c1nnnn1-c1ccccc1)c1nnnn1-c1ccccc1,-14.1% (inactive),
COc1ccc(NC(=O)CN(C)C(=O)CCc2nc3cc(S(=O)(=O)N4CCOCC4)ccc3n2C)cc1,-2.23% (inactive),
CCCCCC(=O)NNC1CC(=O)N(c2cccc(OCC)c2)C1=O (stereo not given),-16.1% (inactive),
CCOc1cc(/C=N/Nc2nc(C)cc(=O)[nH]2)ccc1O,,2.82 µM (active)
CN=c1scc(-c2ccco2)n1/N=C/c1ccc(O)c(O)c1,,8.2 µM (active)
COc1cccc(CN2CCNC(=O)C2CC(=O)NCc2cn3ccccc3n2)c1OC (stereo not given),-27.3% (inactive),
Cc1cccn2c(CN(C)CCC3CCCCO3)c(C(=O)N3CCCCC3)nc12 (stereo not given),20.9% [at 50 µM] (inactive),
Cc1ccc(S(=O)(=O)N2[C@@H](c3ccc(Cl)cc3)C(C(=O)O)=CC[C@H]2c2ccc(Cl)cc2)cc1,-14.6% (inactive),
CCc1cc(C(=O)N/N=C/c2ccc(O)cc2)c2ccccc2n1,,2.69 µM (active)
Cc1c(NC(=O)c2cnn3c2NC(c2ccccc2)CC3C(F)(F)F)c(=O)n(-c2ccccc2)n1C (stereo not given),-5.94% (inactive),
C/C(=N/NC(=O)c1cc(O)c(O)c(O)c1)c1ccc([N+](=O)[O-])cc1,25.1% (inactive),
Cn1c(=O)c2c([nH]c(=S)n2Cc2ccc(Cl)cc2)n(C)c1=O,,16 µM (active)
